PubChem BioAssay (NCATS)
Several values for one entry are separate records, joined by “and”; a condition that tells them apart may be missing. Equal entries are not always repeated. Results filed as inconclusive are left out. Activity calls are given as the source filed them. Calls come from the whole dose curve; as a rule, active = well fitted curve in the direction sought with a large enough effect; inconclusive = small, poorly fitted or top-dose-only effect, or another doubt; inactive = no such curve, though single readings can be large; an effect the other way counts as inactive or inconclusive.

Experiments:
[1] = system: CRL-7250; assay: Cytotoxic Profiling of Annotated Libraries Using Quantitative High-Throughput Screening (AID 1296008); settings: Five cell lines viability, CellTiter-Glo ATP luminescence, 48-72 h; max response: active compounds read low; note: nearly all actives have a fitted effect of over 60% in size
Summary of the method: (§1)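 Cells exposed to compounds for 48 or 72 hr at 37 degrees Celsius. Viability read as ATP-coupled luminescence with CellTiter-Glo after 10 min at room temperature.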

[2] = system: HaCat; assay: as above; settings: Five cell lines viability, CellTiter-Glo ATP luminescence, 48-72 h; max response: active compounds read low
Summary of the method: as §1

[3] = system: KB-3-1; assay: as above; settings: Five cell lines viability, CellTiter-Glo ATP luminescence, 48-72 h; max response: active compounds read low
Summary of the method: as §1

[4] = system: NIH3T3; assay: as above; settings: Five cell lines viability, CellTiter-Glo ATP luminescence, 48-72 h; max response: active compounds read low
Summary of the method: as §1

[5] = system: C33A; assay: Primary qHTS to identify gynecologic anti-cancer compounds using libraries of approved drugs and bioactive compounds (AID 1345084); settings: Gynecologic cancer cell panel viability, ATPlite luminescence, 48 h; series mostly up to 57.5 µM; note: nearly all actives have a fitted effect of over 55% in size
Summary of the method: (§2)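 Cytotoxicity screen measuring ATP content by luciferase luminescence. Each compound is applied at five concentrations for 48 h at 37 C with 5% CO2.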

[6] = system: CAOV3; assay: as above; settings: Gynecologic cancer cell panel viability, ATPlite luminescence, 48 h; series mostly up to 57.5 µM
Summary of the method: as §2

[7] = system: CASKI; assay: as above; settings: Gynecologic cancer cell panel viability, ATPlite luminescence, 48 h; series mostly up to 57.5 µM
Summary of the method: as §2

[8] = system: Es-2; assay: as above; settings: Gynecologic cancer cell panel viability, ATPlite luminescence, 48 h; series mostly up to 57.5 µM
Summary of the method: as §2

[9] = system: HeLa; assay: as above; settings: Gynecologic cancer cell panel viability, ATPlite luminescence, 48 h; series mostly up to 57.5 µM
Summary of the method: as §2

[10] = system: Hek293T; assay: as above; settings: Gynecologic cancer cell panel viability, ATPlite luminescence, 48 h, control line for the selectivity index; series mostly up to 57.5 µM
Summary of the method: as §2

[11] = system: JEG-3; assay: as above; settings: Gynecologic cancer cell panel viability, ATPlite luminescence, 48 h; series mostly up to 57.5 µM
Summary of the method: as §2

[12] = system: OV90; assay: as above; settings: Gynecologic cancer cell panel viability, ATPlite luminescence, 48 h; series mostly up to 57.5 µM
Summary of the method: as §2

[13] = system: PA-1; assay: as above; settings: Gynecologic cancer cell panel viability, ATPlite luminescence, 48 h; series mostly up to 57.5 µM
Summary of the method: as §2

[14] = system: SKOV3; assay: as above; settings: Gynecologic cancer cell panel viability, ATPlite luminescence, 48 h; series mostly up to 57.5 µM
Summary of the method: as §2
% is set by controls: 0 for no effect and ±100 for the full control effect.

C[C@@H]1C[C@H]2O[C@@]3(O[C@@H]2C(C)(C)O)C(O)[C@@]2(C)C4CCC5C(C)(C)[C@@H](O[C@H]6OC[C@H](O)[C@@H](O)[C@@H]6O)CC[C@@]56C[C@@]46CC[C@]2(C)C13 (some centres undefined)
inactive: max response [1] 1.57% | max response [2] -16.2% | max response [3] -6.46% | max response [4] -0.0399% | Potency [5] | Potency [6] | Potency [7] | Potency [8] | Potency [9] | Potency [10] | Potency [11] | Potency [12] | Potency [13] | Potency [14]

O=C(NCC(=O)N1CCCC1)Nc1ccc2cnccc2c1
inactive: max response [1] -0.26% | max response [2] -20.6% | max response [3] -4.72% | max response [4] -5.01% | Potency [5] | Potency [6] | Potency [7] | Potency [8] | Potency [9] | Potency [10] | Potency [11] | Potency [12] | Potency [13] | Potency [14]

CC(C)=CCc1cc2c(cc1O)OC[C@H]1c3ccc(O)cc3O[C@@H]21
inactive: max response [1] -7.41% | max response [2] -13.5% | max response [3] -5.17% | max response [4] -23.2% | Potency [5] | Potency [6] | Potency [7] | Potency [8] | Potency [9] | Potency [10] | Potency [11] | Potency [12] | Potency [13] | Potency [14]

CCC(C)c1ccc(NC(=O)Cn2cnc3c2c(=O)n(C)c(=O)n3C)cc1 (centres undefined)
inactive: max response [1] -7.14% | max response [2] -17.7% | max response [3] -2.48% | max response [4] -2.04% | Potency [5] | Potency [6] | Potency [7] | Potency [8] | Potency [9] | Potency [10] | Potency [11] | Potency [12] | Potency [13] | Potency [14]

CC(C)C(C)C(O)C1CC23CC(=O)C4(O)C(=C2CCC3C1C)C=CC1(O)CC(O)CCC14C (centres undefined)
inactive: max response [1] -22.9% | max response [2] 2.09% | max response [3] 5.36% | max response [4] -0.33% | Potency [5] | Potency [6] | Potency [7] | Potency [8] | Potency [9] | Potency [10] | Potency [11] | Potency [12] | Potency [13] | Potency [14]

CN(C)CC#CCCC(=O)C(O)(c1ccccc1)C1CCC1 (centres undefined)
inactive: max response [1] 4.04% | max response [2] 3% | max response [3] 7.92% | max response [4] -1.12% | Potency [5] | Potency [6] | Potency [7] | Potency [8] | Potency [9] | Potency [10] | Potency [11] | Potency [12] | Potency [13] | Potency [14]

Cn1cc(-c2ccc(F)c(C(F)(F)F)c2)nc1C1CCN(c2ncnc3[nH]ncc23)CC1
inactive: max response [1] -0.425% | max response [2] -21.3% | max response [3] 0.816% | max response [4] 1.5% and -4.9% | Potency [5] | Potency [6] | Potency [7] | Potency [8] | Potency [9] | Potency [10] | Potency [11] | Potency [12] | Potency [13] | Potency [14]

CNCc1cc(-c2ccccc2F)n(S(=O)(=O)c2cccnc2)c1
inactive: max response [1] -3.13% | max response [2] -5.62% | max response [3] -0.384% | max response [4] 0.556% | Potency [5] | Potency [6] | Potency [7] | Potency [8] | Potency [9] | Potency [10] | Potency [11] | Potency [12] | Potency [13] | Potency [14]

Cn1c(SCC(=O)N2CCC[C@H]2C(=O)Nc2ccccc2-c2ccccc2)nc2ccccc21
inactive: outcome [1] | max response [2] -3.91% | max response [3] 7.08% | max response [4] -3.15% | Potency [5] | Potency [6] | Potency [7] | Potency [8] | Potency [9] | Potency [10] | Potency [11] | Potency [12] | Potency [13] | Potency [14]

N#Cc1cccc(C(=O)Nc2cc(-c3ccccc3)nn2-c2ccccc2)c1
inactive: max response [1] 1.2% | max response [2] 1.42% | max response [3] -17% | max response [4] -3.88% | Potency [5] | Potency [6] | Potency [7] | Potency [8] | Potency [9] | Potency [10] | Potency [11] | Potency [12] | Potency [13] | Potency [14]

CC1(C)CCC2(C(=O)OC3OC(COC4OC(CO)C(O)C(O)C4O)C(O)C(O)C3O)CCC3(C)C(=CCC4C5(C)CCC(OC6OCC(O)C(O)C6O)C(C)(C)C5CCC43C)C2C1O (centres undefined)
inactive: max response [1] -0.133% | max response [2] -3.21% | outcome [3] | max response [4] -18.4% | activity change, negative = cytotoxicity [5] -1.3% [at 11.6 µM] | activity change, negative = cytotoxicity [6] 1.87% [at 11.6 µM] | activity change, negative = cytotoxicity [7] -6.34% [at 11.6 µM] | activity change, negative = cytotoxicity [8] 5.34% [at 11.6 µM] | activity change, negative = cytotoxicity [9] 20.6% [at 11.6 µM] | activity change, negative = cytotoxicity [10] -15.1% [at 11.6 µM] | activity change, negative = cytotoxicity [11] -7.3% [at 11.6 µM] | activity change, negative = cytotoxicity [12] -2.98% [at 11.6 µM] | activity change, negative = cytotoxicity [13] -14.1% [at 11.6 µM] | activity change, negative = cytotoxicity [14] -2.57% [at 11.6 µM]
